An excerpt weighted towards active compounds, which were near 7.3% of everything screened.
ELG1 genotox: qHTS screen for small molecules that induce genotoxicity in human embryonic kidney (HEK293T) cells expressing luciferase-tagged ELG1 | HEK293T ELG1-luciferase reporter, luminescence, 16 h | Potency, µM (titrated, usually from 46 µM), inactives show at the highest dose activity change, positive = activation, usual class: activators | 330,000 tested, 1.3% active | AID 504466, 2011; note: % of control where 0% means no effect; nearly all actives have a fitted effect of over 60% in size
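Genotoxic stress is detected as increased luminescence from luciferase-tagged ELG1 in HEK293T cells, measured with ONE-Glo after a 16 hr treatment at 37 °C.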
p53 reactivation: qHTS assay for re-activators of p53 using a Luc reporter; H1299 p53-A138V BP100-luciferase reporter, luminescence, 24 h; Potency, µM (highest dose often 92.2 µM), inactives show at the highest dose activity change, positive = activation, actives largely listed as activators; 320,000 tested, 0.063% active; AID 504706, 2011; note: % of control where 0% means no effect; nearly all actives have a fitted effect of over 45% in size
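p53-null H1299 cells stably carrying temperature-sensitive p53-A138V and a BP100-luciferase reporter were pinned with compounds (4-point, 1:5 series) and held 24 hrs at 37 deg C. Luminescence was read 10 min after detection reagent.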
SMN2 splice enh: qHTS Assay for Enhancers of SMN2 Splice Variant Expression. HEK293 SMN2-luciferase splicing reporter, luminescence, 30-36 h. Potency, µM (top dose mostly 46.1 µM), without a hit: at the highest dose activity change, positive = activation, actives largely listed as activators. 210,000 tested, 2.8% active; note: % of control where 0% means no effect; nearly all actives have a fitted effect of over 55% in size
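HEK293 cells carry an SMN2 […]–luciferase reporter in which exon 7 inclusion puts luciferase in frame. Cells were plated 10-12 h before compound addition, then incubated 30-36 h at 37C. ONE-Glo luminescence was read; sodium butyrate at 4.5 mM final served as control.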
NPC1 promoter act: qHTS Assay for NPC1 Promoter Activators. Huh7 NPC1 promoter luciferase reporter, 24 h. Potency, µM (titrated, usually from 9.22 µM), for the others: at the top dose activation, hits mostly activators. 320,000 tested, 2.4% active. AID 485313, 2010; note: % of control where 0% means no effect; nearly all actives have a fitted effect of over 60% in size
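Stably transfected Huh7 (NPC1 promoter→luciferase), 1500 cells/well in Opti-MEM + 10% FBS, 2 h settle, then compound 24 h at 37 °C. Luminescence after 10 min with Amplite reagent.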
Rab9 promoter act: qHTS Assay for Rab9 Promoter Activators; Huh7 Rab9 promoter-luciferase reporter, luminescence, 24 h; Potency, µM (highest dose often 9.22 µM), without a hit: at the highest dose activation, negative = inhibition, most hits filed as activators; 320,000 tested, 2.8% active; note: % of control where 0% means no effect; nearly all actives have a fitted effect of over 60% in size
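Luciferase signal after 10 min detection reagent at ambient indicates Rab9 promoter upregulation; stably transfected Huh7 cells were treated 24 h with compound in DMSO at 37 °C, 5% CO2.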
FLuc counter: qHTS profiling assay for firefly luciferase inhibitor/activator using purifed enzyme and Km concentrations of substrates (counterscreen for miR-21 project). Luciferin 4-monooxygenase (Photinus pyralis), P08659. purified FLuc, Km substrates, luminescence inhibition. Potency, µM (highest dose often 57.5 µM), for inactives: at the highest dose activity change, negative = inhibition, hits mostly inhibitors. 360,000 tested, 6.9% active. AID 588342, 2011;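 note: plate controls were vehicle for no effect and reference inhibitor for full effect; nearly all actives have a fitted effect of over 55% in size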
Target sequence (P08659 whole entry, looked up): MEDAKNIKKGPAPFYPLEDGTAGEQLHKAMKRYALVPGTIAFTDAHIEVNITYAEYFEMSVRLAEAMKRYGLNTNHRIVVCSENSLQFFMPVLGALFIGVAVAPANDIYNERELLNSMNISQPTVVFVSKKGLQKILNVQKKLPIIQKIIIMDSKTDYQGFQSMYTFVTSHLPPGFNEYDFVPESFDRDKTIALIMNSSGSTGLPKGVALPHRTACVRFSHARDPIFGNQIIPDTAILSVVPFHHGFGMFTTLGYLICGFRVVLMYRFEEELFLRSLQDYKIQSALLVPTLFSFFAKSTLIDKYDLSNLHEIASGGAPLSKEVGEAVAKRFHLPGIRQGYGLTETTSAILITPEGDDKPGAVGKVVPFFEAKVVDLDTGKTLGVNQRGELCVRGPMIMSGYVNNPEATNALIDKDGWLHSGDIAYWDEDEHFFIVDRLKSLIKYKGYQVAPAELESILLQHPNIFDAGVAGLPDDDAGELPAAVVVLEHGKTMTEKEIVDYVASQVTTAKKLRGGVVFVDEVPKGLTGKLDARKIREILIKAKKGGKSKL
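Purified P. pyralis luciferase, 10 nM final, with Km-level 10 uM D-luciferin and 10 uM ATP in 50 mM Tris acetate pH 7.5, 10 mM Mg acetate, 0.01% Tween-20, 0.05% BSA; 6-point qHTS titration about 60 µM downward; luminescence read.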
An asterisk follows results filed as active; u = inconclusive; x = no result given; [ ] = dose if it differs, or a comment. Calls come from the whole dose curve; as a rule, active = well fitted curve in the direction sought with a large enough effect; inconclusive = small, poorly fitted or top-dose-only effect, or another doubt; inactive = no such curve, though single readings can be large; an effect the other way counts as inactive or inconclusive. Potency is the fitted concentration of half-maximal effect.

SMILES	ELG1 genotox	p53 reactivation	SMN2 splice enh	NPC1 promoter act	Rab9 promoter act	FLuc counter
CCN1CCN(C(=O)/C=C/c2ccc3c(c2)OCO3)CC1	4%	6%	x	2%	1%	-14%
COc1ccc(-c2cn3c(n2)sc2cc(C(=O)NC4CCCc5ccccc54)ccc23)cc1 (stereo unspecified)	x	x	x	x	x	-1%
C/C(=N\Nc1nncc2ccccc12)c1ccc(OCC(=O)N(C)C)cc1	15%	18%	x	27%	u	12µM*
CC(=O)OC1CC[C@]2(C)C(CC(OC(C)=O)[C@]3(C)C2CC[C@@]2(C)C(c4ccoc4)OC(=O)C4O[C@]432)C1(C)C (stereo partly specified)	x	x	-15%	x	x	x
CCOC(=O)CSc1nnc(-c2c[nH]c3ccccc23)o1	-3%	-23%	x	0%	0%	19µM*
Brc1ccc(-c2nc(N/N=C/c3cccnc3)c3ccccc3n2)cc1	u	24%	13µM*	2.8µM*	2.5µM*	0.21µM*
Cc1ccc(CNc2nc3ccc(Cl)cc3n3nnnc23)cc1	x	x	12%	x	x	4%
COc1cc2c(cc1OC)C1O[C@](c3ccsc3)(C2)OC2=C1C(=O)OC1(CCCCC1)C2	x	x	x	-4%[1.84 µM]	4%[1.84 µM]	-1%[11.5 µM]
Brc1ccccc1-c1nnc(CSc2nnc3sc4ccccc4n23)o1	7%	8%	0%	14%	4µM*	u
S=C(Nc1ccc(Cl)cc1)Nc1ccc2c(c1)OCCO2	11%	u	x	u	u	11µM*
CC(C)CN1C(=O)c2ccc(C(=O)Nc3ccncc3)cc2C1=O	-4%	1%	-12%	-12%	-5%	-9%
COc1ccc(CCNC(=O)CCCn2c(=O)c3ccccc3n(CC(=O)Nc3c(C)cc(C)cc3C)c2=O)cc1OC	x	x	-5%	x	x	-20%
Cc1ccc(C(=O)CC(=O)c2ccc(C)cc2O)cc1	5%	u	x	u	u	17µM*
O=c1cc(-c2ccccc2)n2c(SCc3cccc([N+](=O)[O-])c3)nnc2[nH]1	x	x	x	x	x	-18%
COc1ccccc1Nc1nc(Cl)nc(NC(C)(C)C)n1	-6%	6%	-7%	0%	9%	u
Cc1cc(C)c(S(=O)(=O)Nc2cccc(-c3cn4ccccc4n3)c2)c(C)c1	x	x	x	x	x	9.5µM*
CN(C1CCS(=O)(=O)C1)S(=O)C12CC3CC(CC(C3)C1)C2 (stereo unspecified)	1%	-1%	2%	-9%	0%	2%
Cc1ccc(OCC(=O)NCC2(N(C)C)CCCCC2)cc1C	x	x	x	x	x	-6%
Cc1ccc(NC(=O)Nc2ccc3c(c2)nc(C)n3C)cc1	u	1%	x	1.4µM*	0.5µM*	3µM*
COc1cc(OC)c(OC)cc1/C=N/Nc1nc2ccccc2[nH]1	1%	-7%	x	1%	9%	-14%
CCCCc1nn2c(=O)cc(COC(=O)CNC(=O)c3ccccc3C)nc2s1	x	x	x	x	x	-7%
Cc1ccc(N2CCN(c3nc4ccc(C)cc4n4nnnc34)CC2)c(C)c1	x	x	x	x	x	2%
Cc1nc2ccccc2nc(C)c1=NOCc1ccc(C#N)cc1	-5%	15%	-2%	0%	-1%	0%
O/C(=C\c1ccc2ccccc2n1)c1ccc(O)cc1O	2.6µM*	-3%	8.9µM*	1.1µM*	2.2µM*	1.5µM*
O=C(C1CCC(Cn2c(=O)c3sccc3n(Cc3ccc(F)cc3)c2=O)CC1)N1CCOCC1 (stereo unspecified)	x	x	x	x	x	4%
SMILES	ELG1 genotox	p53 reactivation	SMN2 splice enh	NPC1 promoter act	Rab9 promoter act	FLuc counter
Cc1ccc(-n2c(SCC(N)=O)nc3c(oc4ccccc43)c2=O)cc1C	x	x	7%	x	x	-1%
COC(=O)c1ccc(Cl)cc1NC(=O)N(Cc1ccc(C)o1)C1CCN(C(C)=O)CC1	x	x	x	x	x	5%
COC(=O)[C@@H]1C[C@H]1[C@@H](NC(=O)c1cnccn1)c1ccccc1	x	x	12%	x	x	x
O=C(Nc1nnc(-c2ccc3c(c2)CCCC3)o1)c1ccc(Cl)cc1Cl	-24%	0%	-9%	-10%	-2%	0%
CCc1ccccc1NC(=O)c1sc(-n2nc(C)c(Cc3ccc4c(c3)OCO4)c2C)nc1C	x	x	x	x	x	0%
Oc1ccc(-c2csc(-c3cccnc3)n2)cc1O	u	u	x	21%	-15%	17µM*
COc1cc(/C=N/NC(=S)Nc2cccc(C(=O)O)c2)ccc1O	1%	-6%	10%	u	u	4.3µM*
Nc1ccc2nn(-c3ccccc3)nc2c1	u	15%	x	1.6µM*	1.6µM*	3.8µM*
O=C(OCc1csc(-c2ccccc2)n1)c1cccs1	u	u	14%	u	u	0.54µM*
Nc1c(N=Nc2ccccc2F)c(=O)[nH]n1-c1ccccc1	u	2%	20%	u	u	3.8µM*
CCN(CC(=O)Nc1c(F)cccc1F)C(=O)CNC(=O)c1ccc(C)s1	26%	12%	x	u	u	15µM*
N[C@@H](Cc1ccccc1)C(=O)N1CCC(C(=O)N[C@@H](CCC(=O)O)C(=O)O)CC1	0%	14%	x	3%	0%	1%
CC(C(=O)NC1C=CS(=O)(=O)C1)N1C(=O)/C(=C\c2ccccc2)SC1=S (stereo unspecified)	5%	21%	x	3%	-2%	u
CCOC(=O)c1csc(NC(=O)c2cccs2)n1	u	u	x	2.2µM*	2.2µM*	13µM*
COc1ccc(S(=O)(=O)N2CCOCC2)cc1NC(=O)CCCOc1ccc(Cl)cc1C	-3%	-9%	x	-3%	0%	u
NC(=O)c1ccc(-c2noc(-c3cccc(Cl)c3)n2)cc1	u	27%	x	2.5µM*	u	u
O=C(c1ccccc1)c1nnc(-c2ccncc2)o1	1%	10%	5%	-3%	2%	9.5µM*
O=C(C=C1SCCS1)/C=C/c1ccco1	u	4%	13µM*	0.71µM*	2.5µM*	1.3µM*
O=C(CCc1nnc(Cc2cccc(C(F)(F)F)c2)o1)NC1CC1	6%	1%	x	-3%	-8%	-2%
Cc1ccccc1CN1C(=O)c2ccccc2S(=O)c2ccc(C(=O)NCc3ccccc3)cc21 (stereo unspecified)	x	x	x	x	x	5%
COC(=O)/C(=C1/Oc2ccc(C(C)(C)C)cc2S1)C(F)(F)F	u	9%	-16%	u	u	4.8µM*
CC(C)(CC(=O)Nc1ccccc1)C(=O)O	x	x	-2%[9.22 µM]	x	x	x
Cc1ccc2ccc3cc(C(=O)N4CCN(c5ccccc5)CC4)nc3c2[nH]1	x	x	x	x	x	-2%
c1csc(-c2nc3nc4ccccc4nc3n2Cc2ccc3c(c2)OCO3)c1	-1%	-7%	u	29%	u	2.7µM*
O=C(N/N=C\c1ccncc1)c1ccc(Cl)s1	15%	2%	x	14%	4%	17µM*
